Source: PubChem BioAssay
Compounds with a hit are over-represented: about 21% of the library has one in this group of screens.
Sm TGR block: qHTS Assay for the Inhibitors of Schistosoma Mansoni Peroxiredoxins | Schistosoma mansoni thioredoxin glutathione reductase (TGR), Q962Y6 | purified TGR, DTNB reduction, TNB absorbance 405 nm | Potency, µM (titrated, usually from 114 µM), actives largely listed as inhibitors | actives 3% (n = 360,000) | AID 485364, 2010; further: nearly all actives have a fitted effect of over 60% in size
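First, TGR (20 nM dispensed) and NADPH were mixed with compound. Second, a 15 min room-temperature incubation followed. Third, further NADPH and then DTNB were added to start the reaction. Finally, TNB absorbance was monitored kinetically.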
Cycloheximide cs: Cycloheximide Counterscreen for Small Molecule Inhibitors of Shiga Toxin; actives 12% (n = 300,000); cell reporter, cycloheximide protein synthesis inhibition counterscreen; max response, %; in the data active means max response mostly above about 13%, no sharp cut-off; inactive means mostly below about 14%; further: read at 38.3 µM for the half of the compounds with a filed dose
Pf growth 48h: Primary qHTS for delayed death inhibitors of the malarial parasite plastid, 48 hour incubation | Potency, µM (titrated, usually from 28.7 µM), actives largely listed as inhibitors | P. falciparum luciferase growth in erythrocytes, 48 h | actives 5.9% (n = 310,000)
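In quantitative HTS format, infected erythrocytes bearing luciferase-reporter parasites were treated for a single generation at 37 C. Luminescence after adding detection reagent served as the growth measure.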
Pf growth 96h: Primary qHTS for delayed death inhibitors of the malarial parasite plastid, 96 hour incubation. P. falciparum luciferase reporter growth, 96 h. Potency, µM (series often up to 28.7 µM), hits mostly inhibitors. AID 504834, 2011. actives 6.9% (n = 320,000)
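P. falciparum expressing integrated firefly luciferase, in erythrocytes at 2% hematocrit, 0.05% parasitemia, incubated with compounds 96 h at 37 C, 5% CO2. Growth inhibition read as loss of luminescence; two-generation exposure targets delayed-death apicoplast inhibitors.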
NS1 inh: qHTS Assay for Inhibitors of Influenza NS1 Protein Function; Potency, µM (series often up to 46.1 µM); actives 0.4% (n = 270,000); calls by dose curve; further: actives are rising curves; nearly all actives have a fitted effect of over 50% in size
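S. cerevisiae expressing influenza A NS1, grown in glucose, washed, then diluted 1:100 into pH 6.0 -URA galactose medium with 23 nl compound. Growth recovery read as OD600; NS1-free strain serves as control.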
Shiga toxin inh: A qHTS for Small Molecule Inhibitors of Shiga Toxin; inhibition, % at 38.7 µM; Vero cells, Shiga toxin protein synthesis inhibition reporter; actives 9.2% (n = 290,000); AID 2315, 2010; in the data active means inhibition mostly above about 28%, no sharp cut-off; inactive means mostly below about 43%
A number is an active result; - = inactive; ? = inconclusive; . = no result given; [ ] = remark or other dose. Unless noted, the call rests on the fitted dose curve; in most records, active means well fitted curve in the direction sought with a large enough effect; inconclusive means small, poorly fitted or top-dose-only effect, or another doubt; inactive means no such curve, though single readings can be large; an effect the other way counts as inactive or inconclusive.

SMILES	Sm TGR block	Cycloheximide cs	Pf growth 48h	Pf growth 96h	NS1 inh	Shiga toxin inh
Cc1ccccc1-c1nc(P(=O)(c2ccccc2)c2ccccc2)c(N2CCOCC2)o1	-	-	14.7µM	?	-	-
CC(=O)c1cccc(CN2CCN(Cc3ccc(F)cc3)C(CCO)C2)c1 (centres undefined)	45µM	-	-	?	-	-
O=C(NCc1ccc(F)cc1)c1ccc(Nc2nc3ccccc3n3nnnc23)cc1	-	.	.	.	.	.
Cc1ccccc1OCCCn1c(CO)nc2ccccc21	-	18	-	?	.	71
COc1cc2c(cc1NC(=O)C(C)Oc1ccccc1)oc1ccccc12 (centres undefined)	-	.	.	.	.	.
O=C(Nc1ccc([N+](=O)[O-])cn1)c1cccnc1	-	-	-	-	-	.
Cc1cc(NC(=O)C(C)Oc2ccc(Cl)cc2Cl)no1 (centres undefined)	-	-	-	1.7µM	-	-
C/C(=N\NC(=O)Cn1cnc2ccccc21)c1cccs1	.	-	-	-	-	-
O=C(Nc1ccc2c(c1)C(=O)OC2)c1ccc(F)cc1F	-	27	-	-	-	35
CCN(CC)C(=O)/C=C/c1ccccc1	-	.	-	-	.	.
CCOc1ccccc1C(=O)NC1CC2CCCC(C1)N2C1CC1 (centres undefined)	-	-	?	-	-	-
COc1ccc(NC(=O)COc2coc(CN3CCN(c4ccccc4)CC3)cc2=O)cc1	-	.	?	?	.	.
Cc1ccc(S(=O)(=O)NCc2cc(=O)n(C)c(=O)n2C)cc1C	-	-	-	-	-	-
CCn1c(-c2ccc(F)cc2)cnc1SCC(=O)N1CCCCC1C (centres undefined)	-	41	.	-	-	93
Cc1ccc2oc(C(=O)NCC3CCOCC3)c(C)c2c1	-	-	-	10µM	-	59
COc1cccc2c(=O)c(SC(F)(F)C(F)C(F)(F)F)c(C)[nH]c12 (centres undefined)	-	-	6.57µM	3.7µM	-	52.0
COc1ccc(NC(=S)Nc2cccc3cnccc23)cc1	56.2µM	-	-	-	-	-
C=CCOc1ccc(C=Nc2ccc(C)c(Cl)c2)c(O)c1	-	-	-	-	-	-
COc1ccc(N2CCN(c3ccc(N)cc3C#N)CC2)cc1	-	-	-	-	-	-
CC1=CC(=O)N(c2cccc(C(F)(F)F)c2)C1c1ccc(Cl)cc1 (centres undefined)	-	-	8.3µM	?	-	-
Cn1c(=O)n(CCCOc2ccc(Br)cc2)c2ccccc21	-	-	-	.	-	-
COCCn1c(/C=C/c2ccccc2)nc2ccccc21	-	33.0	-	-	-	67.7
CC(C)CC(=O)NCC(c1ccc2c(c1)OCO2)N1CCN(c2ccccc2)CC1 (centres undefined)	-	.	.	.	.	.
COc1ccc(-c2cc(C(=O)OCC(=O)c3cccc([N+](=O)[O-])c3)c3cc(C)ccc3n2)cc1	-	-	-	-	-	-
O=C(NCc1ccccc1)NC1CC2CCC(C1)N2Cc1ccco1 (centres undefined)	-	-	-	-	-	-
SMILES	Sm TGR block	Cycloheximide cs	Pf growth 48h	Pf growth 96h	NS1 inh	Shiga toxin inh
CCOC(=O)/C(=N\Nc1ccccc1Cl)N1CCN(Cc2ccccc2)CC1	-	21	-	?	-	-
COc1ccc(/C=C/C(=O)OCCCN(C)C)cc1	.	-	-	-	-	-
CCOC(=O)Cn1c(=O)oc2cc(S(=O)(=O)N3CCc4ccccc43)ccc21	-	-	.	13.1µM	-	-
Cc1[nH]c2ccc(F)cc2c(=O)c1SC(F)(F)C(F)C(F)(F)F (centres undefined)	-	-	.	-	-	-
CN(C)C(=O)COc1ccc(S(=O)(=O)c2ccc(OCC(=O)N(C)C)cc2)cc1	79.4µM	-	?	-	-	-
O=C(Nc1nc(=O)n(C(=O)C2CC2)s1)c1ccccc1	-	26.8	-	-	-	-
COc1cc2ccccc2cc1C(=O)N1CCc2ccccc21	-	.	9.3µM	?	.	.
Nc1cccc2cc(S(=O)(=O)Nc3ccc(C(=O)O)cc3)ccc12	.	.	.	.	-	.
O=C(CCc1nc2ccccc2[nH]c1=O)OCC(=O)c1cccc2ccccc12	-	-	.	-	-	-
COc1cc2c(cc1NC(=O)C(C)N1CCN(S(=O)(=O)c3ccccc3[N+](=O)[O-])CC1)oc1ccccc12 (centres undefined)	-	27	.	5.9µM	-	55
CCN(CC)S(=O)(=O)c1ccc2[nH]cc(C(=O)NC3CC3)c(=O)c2c1	-	-	-	0.465µM	-	-
CCCc1cc(=O)[nH]c(SCC(=O)c2cc(C)n(-c3c(C)n(C)n(-c4ccccc4)c3=O)c2C)n1	-	-	-	-	.	-
Clc1ccc2nc(CSc3ncn[nH]3)cn2c1	.	15	-	-	-	-
COc1ccc(-n2c(SCC(=O)Nc3cc(C)on3)nc3c([nH]c4ccccc43)c2=O)cc1OC	-	-	10µM	6.6µM	-	-
O=C(Nc1ccnn1C1CCN(C/C=C/c2ccccc2)CC1)c1ccccc1Cl	-	-	?	-	-	-
O=C(c1n[nH]c2ccccc12)N1CCN(S(=O)(=O)c2ccccc2)CC1	-	.	5.2µM	7.4µM	.	.
CCN(CCNC(=O)C1CCN(S(=O)(=O)c2cccc3cccnc23)CC1)c1ccccc1	-	-	6.57µM	-	?	-
COc1cccc2c1Oc1ncccc1N(c1ccc(C(=O)NCc3ccccc3Cl)s1)C2	-	.	.	.	.	.
CC(C)(C)c1ccc(NC(=O)N2CCN(c3ccc([N+](=O)[O-])cn3)CC2)cc1	-	-	5.2µM	2.3µM	-	-
C/C(=N\Nc1nc(-c2ccccc2)cs1)c1cccs1	-	75	-	-	-	118
Cc1cccc(C)c1NC(=O)N1CC=CCC1	-	-	-	-	-	-
CC(C)CN1CCC(Oc2cccc(C(=O)NCCc3ccccc3)c2)CC1	-	27	-	-	-	60
CC(=O)Nc1ccc(N=Nc2ccccc2)cc1	-	49	-	-	-	65
CCN(CC)C(=O)C1CCCN(Cc2nc(-c3cccs3)no2)C1 (centres undefined)	-	-	-	-	-	-
CCCn1c2ccccc2c2cnn(CC(=O)NCCCN3CCCC(C)C3)c(=O)c21 (centres undefined)	-	-	-	14.7µM	-	-
CC(C)CC(=O)N1CCN(Cc2ccc3c(c2)OCO3)CC1	-	-	-	.	-	-
O=c1oc2c(CN3CCCC3)c(O)ccc2cc1-c1ccccc1	-	.	.	.	.	.
O=S(=O)(c1cc(C(F)(F)F)ccc1Cl)N1CCN(c2ncnc3ccccc23)CC1	-	.	?	?	.	.
CCOC(=O)C1(Cc2ccccc2C)CCCN(Cc2ccc(NC(C)=O)cc2)C1 (centres undefined)	-	-	5.2µM	?	-	-
O=Cc1ccc(-c2ccc(F)cc2)o1	-	-	-	?	.	-
